From article PMC7862700, “An all-to-all approach to the identification of sequence-specific readers for epigenetic DNA modifications on cytosine”

Assays:
Assay in all cases: DAPPL (digital affinity profiling via proximity ligation, sequencing); 10 mM Tris-HCl pH 7.5, 50 mM NaCl, 1 mM DTT, 4% glycerol, room temperature, 30 min; GST-TFs on glutathione beads, 16-mer random dsDNA library, 0.1% formaldehyde crosslink after washing; high values mean tight binding
FLI1 = molecular target: T1, FLI1 (Homo sapiens, UniProt Q01543 1-452); conditions: protein: recombinant; tags: N-terminal GST; dsDNA, one strand shown
T1 sequence: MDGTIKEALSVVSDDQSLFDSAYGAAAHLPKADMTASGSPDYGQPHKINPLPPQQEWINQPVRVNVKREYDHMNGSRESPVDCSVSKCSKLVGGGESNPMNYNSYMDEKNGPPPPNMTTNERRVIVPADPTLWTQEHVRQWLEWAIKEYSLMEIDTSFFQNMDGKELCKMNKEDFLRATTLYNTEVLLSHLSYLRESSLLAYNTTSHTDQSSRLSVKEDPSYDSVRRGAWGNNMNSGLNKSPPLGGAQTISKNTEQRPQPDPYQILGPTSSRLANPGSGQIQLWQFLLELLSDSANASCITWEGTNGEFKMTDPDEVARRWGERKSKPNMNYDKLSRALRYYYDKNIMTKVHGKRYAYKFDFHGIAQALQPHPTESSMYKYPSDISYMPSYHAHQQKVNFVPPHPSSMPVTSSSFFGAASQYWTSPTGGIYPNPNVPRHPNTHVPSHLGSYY
Method in brief: (§1)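 Human transcription factors carrying a GST fusion were produced in yeast, bound to glutathione beads, tagged with DNA barcodes and pooled together with a tag-only sample. Each pool was held with 200 nmole of a random double-stranded 16-mer DNA library in Tris/NaCl/DTT/glycerol buffer for 30 min at room temperature, then washed, crosslinked in 0.1% formaldehyde, proximity-ligated with BsaI/T4 ligase (1 h, 37 °C), PCR-amplified and sequenced on an Illumina NextSeq500. Binding signal is the read frequency of each hexamer for a given factor divided by its frequency in the tag-only sample.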

ELK1 = molecular target: T2, ELK1 (Homo sapiens, UniProt P19419 1-428); conditions: protein: recombinant; tags: N-terminal GST; dsDNA, one strand shown
T2 sequence: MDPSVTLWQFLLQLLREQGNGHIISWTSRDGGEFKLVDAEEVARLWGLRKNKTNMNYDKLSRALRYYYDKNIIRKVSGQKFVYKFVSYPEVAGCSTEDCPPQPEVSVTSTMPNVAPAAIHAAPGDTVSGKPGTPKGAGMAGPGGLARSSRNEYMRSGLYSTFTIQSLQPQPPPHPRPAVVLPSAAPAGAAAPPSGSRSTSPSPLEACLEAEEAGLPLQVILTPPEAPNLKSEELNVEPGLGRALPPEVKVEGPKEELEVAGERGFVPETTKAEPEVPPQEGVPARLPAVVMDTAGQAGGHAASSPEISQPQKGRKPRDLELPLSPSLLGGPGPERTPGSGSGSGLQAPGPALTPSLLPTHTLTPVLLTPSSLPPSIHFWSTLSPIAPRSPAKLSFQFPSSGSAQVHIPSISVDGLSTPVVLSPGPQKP
Method in brief: as §1

GABPA = molecular target: T3, GABPA (Homo sapiens, UniProt Q06546 1-454); conditions: protein: recombinant; tags: N-terminal GST; dsDNA, one strand shown
T3 sequence: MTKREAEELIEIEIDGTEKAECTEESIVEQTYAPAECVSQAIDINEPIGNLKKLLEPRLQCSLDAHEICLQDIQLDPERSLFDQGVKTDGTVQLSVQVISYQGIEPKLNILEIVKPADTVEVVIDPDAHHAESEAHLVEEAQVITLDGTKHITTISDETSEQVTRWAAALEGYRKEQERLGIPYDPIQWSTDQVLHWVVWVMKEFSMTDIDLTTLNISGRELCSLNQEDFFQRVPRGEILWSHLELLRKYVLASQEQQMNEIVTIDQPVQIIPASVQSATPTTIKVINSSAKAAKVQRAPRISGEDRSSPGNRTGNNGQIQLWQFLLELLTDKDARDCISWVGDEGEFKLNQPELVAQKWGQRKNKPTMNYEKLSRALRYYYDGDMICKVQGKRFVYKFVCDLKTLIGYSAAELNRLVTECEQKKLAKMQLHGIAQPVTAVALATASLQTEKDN
Method in brief: as §1

ERG = molecular target: T4, ERG (Homo sapiens, UniProt P11308 1-479); conditions: protein: recombinant; tags: N-terminal GST; dsDNA, one strand shown
T4 sequence: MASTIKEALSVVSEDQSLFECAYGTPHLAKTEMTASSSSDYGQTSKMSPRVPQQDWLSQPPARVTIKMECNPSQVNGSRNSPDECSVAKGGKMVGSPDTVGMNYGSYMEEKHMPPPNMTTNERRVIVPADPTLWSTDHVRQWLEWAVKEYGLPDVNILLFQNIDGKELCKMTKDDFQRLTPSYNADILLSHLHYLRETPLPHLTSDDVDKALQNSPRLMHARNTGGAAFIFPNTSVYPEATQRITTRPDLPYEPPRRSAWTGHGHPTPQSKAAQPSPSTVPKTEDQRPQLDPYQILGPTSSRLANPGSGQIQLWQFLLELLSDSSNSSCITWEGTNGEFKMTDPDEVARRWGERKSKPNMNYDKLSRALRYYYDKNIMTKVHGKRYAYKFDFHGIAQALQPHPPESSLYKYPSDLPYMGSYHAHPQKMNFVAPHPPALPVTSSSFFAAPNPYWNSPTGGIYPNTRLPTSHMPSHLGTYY
Method in brief: as §1

ELF1 = ELF1 (Homo sapiens, UniProt P32519 1-619); conditions: protein: recombinant; tags: N-terminal GST; dsDNA, one strand shown
ELF1, sequence (P32519 whole entry): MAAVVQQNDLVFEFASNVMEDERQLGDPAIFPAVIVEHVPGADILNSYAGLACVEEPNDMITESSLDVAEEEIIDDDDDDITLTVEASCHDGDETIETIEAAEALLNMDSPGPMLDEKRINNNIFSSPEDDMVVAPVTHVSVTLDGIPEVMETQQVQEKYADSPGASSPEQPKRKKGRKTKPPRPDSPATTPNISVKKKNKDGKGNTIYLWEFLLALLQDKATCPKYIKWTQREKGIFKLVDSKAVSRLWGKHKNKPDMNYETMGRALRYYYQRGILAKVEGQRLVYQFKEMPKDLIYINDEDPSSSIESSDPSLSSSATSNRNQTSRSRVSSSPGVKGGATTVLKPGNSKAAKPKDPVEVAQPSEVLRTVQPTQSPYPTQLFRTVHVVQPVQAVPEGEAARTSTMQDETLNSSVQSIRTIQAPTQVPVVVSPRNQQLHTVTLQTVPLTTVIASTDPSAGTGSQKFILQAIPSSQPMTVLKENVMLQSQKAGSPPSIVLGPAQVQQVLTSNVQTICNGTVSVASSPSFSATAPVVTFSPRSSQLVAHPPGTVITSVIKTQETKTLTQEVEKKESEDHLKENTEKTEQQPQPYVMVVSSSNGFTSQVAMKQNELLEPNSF
Method in brief: as §1

EHF = molecular target: T5, EHF (Homo sapiens, UniProt Q9NZC4 1-300); conditions: protein: recombinant; tags: N-terminal GST; dsDNA, one strand shown
T5 sequence: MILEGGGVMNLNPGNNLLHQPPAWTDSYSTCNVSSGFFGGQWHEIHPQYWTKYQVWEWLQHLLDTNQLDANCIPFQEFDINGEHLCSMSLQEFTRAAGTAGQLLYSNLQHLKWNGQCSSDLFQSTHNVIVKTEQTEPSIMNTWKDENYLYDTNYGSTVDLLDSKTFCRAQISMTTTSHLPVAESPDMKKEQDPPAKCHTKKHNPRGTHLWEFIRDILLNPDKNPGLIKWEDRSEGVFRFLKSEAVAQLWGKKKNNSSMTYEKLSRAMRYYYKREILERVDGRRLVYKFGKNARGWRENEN
Method in brief: as §1

SPI1 = SPI1 (Homo sapiens, UniProt P17947 1-270); conditions: protein: recombinant; tags: N-terminal GST; dsDNA, one strand shown
Method in brief: as §1

SPIB = SPIB (Homo sapiens, UniProt Q01892 1-262); conditions: protein: recombinant; tags: N-terminal GST; dsDNA, one strand shown
SPIB, sequence (Q01892 whole entry): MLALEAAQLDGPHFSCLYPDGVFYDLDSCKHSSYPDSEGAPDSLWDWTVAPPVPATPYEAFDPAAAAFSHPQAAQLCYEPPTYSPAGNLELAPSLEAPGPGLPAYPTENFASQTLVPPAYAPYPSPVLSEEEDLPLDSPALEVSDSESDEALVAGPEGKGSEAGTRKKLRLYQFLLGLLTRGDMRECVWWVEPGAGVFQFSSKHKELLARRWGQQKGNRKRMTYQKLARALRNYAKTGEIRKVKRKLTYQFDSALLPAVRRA
Method in brief: as §1

ELK3 = molecular target: T6, ELK3 (Homo sapiens, UniProt P41970 1-407); conditions: protein: recombinant; tags: N-terminal GST; dsDNA, one strand shown
T6 sequence: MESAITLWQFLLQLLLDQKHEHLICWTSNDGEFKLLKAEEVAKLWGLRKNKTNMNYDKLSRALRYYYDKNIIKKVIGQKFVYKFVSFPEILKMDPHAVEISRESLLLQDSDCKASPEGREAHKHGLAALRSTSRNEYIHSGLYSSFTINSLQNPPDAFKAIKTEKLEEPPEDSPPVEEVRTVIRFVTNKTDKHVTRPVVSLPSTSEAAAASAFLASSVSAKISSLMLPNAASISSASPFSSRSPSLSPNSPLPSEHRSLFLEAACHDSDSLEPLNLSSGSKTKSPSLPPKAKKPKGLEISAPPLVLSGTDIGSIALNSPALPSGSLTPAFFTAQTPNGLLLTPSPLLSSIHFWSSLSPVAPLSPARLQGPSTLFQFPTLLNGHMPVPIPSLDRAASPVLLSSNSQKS
Method in brief: as §1

FEV = molecular target: T7, FEV (Homo sapiens, UniProt Q99581 1-238); conditions: protein: recombinant; tags: N-terminal GST; dsDNA, one strand shown
T7 sequence: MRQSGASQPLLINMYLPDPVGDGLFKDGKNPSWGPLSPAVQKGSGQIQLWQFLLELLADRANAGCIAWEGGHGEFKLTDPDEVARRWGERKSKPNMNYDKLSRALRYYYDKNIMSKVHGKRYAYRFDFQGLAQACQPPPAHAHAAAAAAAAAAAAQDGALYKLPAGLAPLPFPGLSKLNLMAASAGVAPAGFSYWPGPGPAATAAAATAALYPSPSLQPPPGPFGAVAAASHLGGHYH
Method in brief: as §1

ETV5 = ETV5 (Homo sapiens, UniProt P41161 1-510); conditions: protein: recombinant; tags: N-terminal GST; dsDNA, one strand shown
ETV5, sequence (P41161 whole entry): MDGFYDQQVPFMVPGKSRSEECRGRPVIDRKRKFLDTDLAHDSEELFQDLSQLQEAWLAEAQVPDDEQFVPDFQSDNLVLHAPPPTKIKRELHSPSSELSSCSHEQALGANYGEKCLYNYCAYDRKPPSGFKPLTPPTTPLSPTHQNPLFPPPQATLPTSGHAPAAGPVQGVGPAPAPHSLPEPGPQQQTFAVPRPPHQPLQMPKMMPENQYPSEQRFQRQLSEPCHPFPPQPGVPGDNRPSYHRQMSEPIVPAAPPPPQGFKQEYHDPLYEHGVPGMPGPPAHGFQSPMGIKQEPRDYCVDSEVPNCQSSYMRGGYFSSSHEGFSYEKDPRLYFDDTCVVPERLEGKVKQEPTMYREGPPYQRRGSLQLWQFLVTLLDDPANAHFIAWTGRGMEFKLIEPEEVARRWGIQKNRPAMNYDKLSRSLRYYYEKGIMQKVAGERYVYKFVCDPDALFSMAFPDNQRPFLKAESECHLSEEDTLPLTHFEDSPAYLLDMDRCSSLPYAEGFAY
Method in brief: as §1

HSF1 = HSF1 (Homo sapiens, UniProt Q00613 1-529); conditions: protein: recombinant; tags: N-terminal GST; chain copies: 3; dsDNA, one strand shown
HSF1, sequence (Q00613 whole entry): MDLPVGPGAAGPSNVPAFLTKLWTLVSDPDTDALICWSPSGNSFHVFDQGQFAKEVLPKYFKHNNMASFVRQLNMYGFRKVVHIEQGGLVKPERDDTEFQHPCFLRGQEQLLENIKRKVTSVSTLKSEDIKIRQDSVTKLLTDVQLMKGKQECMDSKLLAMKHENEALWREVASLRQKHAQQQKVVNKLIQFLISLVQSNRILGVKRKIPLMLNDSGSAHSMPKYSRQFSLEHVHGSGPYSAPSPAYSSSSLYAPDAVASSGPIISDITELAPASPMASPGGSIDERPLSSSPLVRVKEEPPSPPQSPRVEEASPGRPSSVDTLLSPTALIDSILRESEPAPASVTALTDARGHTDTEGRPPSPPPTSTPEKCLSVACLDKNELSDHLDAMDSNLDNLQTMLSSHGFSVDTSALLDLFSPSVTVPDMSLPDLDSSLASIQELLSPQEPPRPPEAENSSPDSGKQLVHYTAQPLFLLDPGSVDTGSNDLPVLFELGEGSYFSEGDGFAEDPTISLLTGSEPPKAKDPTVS
Method in brief: as §1

SPIC = molecular target: T8, SPIC (Homo sapiens, UniProt Q8N5J4 1-248); conditions: protein: recombinant; tags: N-terminal GST; dsDNA, one strand shown
T8 sequence: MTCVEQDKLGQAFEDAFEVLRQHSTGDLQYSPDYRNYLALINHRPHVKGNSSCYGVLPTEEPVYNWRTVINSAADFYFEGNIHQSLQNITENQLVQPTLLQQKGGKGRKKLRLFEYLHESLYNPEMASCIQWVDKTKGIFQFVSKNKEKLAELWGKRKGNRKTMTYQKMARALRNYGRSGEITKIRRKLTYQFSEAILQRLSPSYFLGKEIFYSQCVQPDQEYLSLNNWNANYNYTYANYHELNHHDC
Method in brief: as §1

ELF4 = ELF4 (Homo sapiens, UniProt Q99607 1-663); conditions: protein: recombinant; tags: N-terminal GST; dsDNA, one strand shown
ELF4, sequence (Q99607 whole entry): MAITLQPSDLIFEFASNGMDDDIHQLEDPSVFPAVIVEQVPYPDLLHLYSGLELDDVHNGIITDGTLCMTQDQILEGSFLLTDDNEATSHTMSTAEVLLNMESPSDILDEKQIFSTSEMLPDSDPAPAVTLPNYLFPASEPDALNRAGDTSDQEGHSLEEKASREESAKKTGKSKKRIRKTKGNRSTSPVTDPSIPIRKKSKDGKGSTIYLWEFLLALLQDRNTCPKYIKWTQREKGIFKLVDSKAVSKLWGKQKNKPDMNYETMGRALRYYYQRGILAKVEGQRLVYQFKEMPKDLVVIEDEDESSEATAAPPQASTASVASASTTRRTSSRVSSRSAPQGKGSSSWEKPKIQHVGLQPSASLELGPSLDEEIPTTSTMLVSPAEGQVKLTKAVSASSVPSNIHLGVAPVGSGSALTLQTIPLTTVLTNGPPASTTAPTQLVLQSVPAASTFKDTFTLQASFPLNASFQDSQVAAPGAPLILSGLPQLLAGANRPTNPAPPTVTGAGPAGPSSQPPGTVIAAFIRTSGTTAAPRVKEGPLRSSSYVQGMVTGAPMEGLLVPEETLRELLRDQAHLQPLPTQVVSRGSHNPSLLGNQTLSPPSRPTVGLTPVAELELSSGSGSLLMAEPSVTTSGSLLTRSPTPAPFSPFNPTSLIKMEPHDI
Method in brief: as §1

ELK4 = molecular target: T9, ELK4 (Homo sapiens, UniProt P28324-2 1-405); conditions: protein: recombinant; tags: N-terminal GST; dsDNA, one strand shown
T9 sequence: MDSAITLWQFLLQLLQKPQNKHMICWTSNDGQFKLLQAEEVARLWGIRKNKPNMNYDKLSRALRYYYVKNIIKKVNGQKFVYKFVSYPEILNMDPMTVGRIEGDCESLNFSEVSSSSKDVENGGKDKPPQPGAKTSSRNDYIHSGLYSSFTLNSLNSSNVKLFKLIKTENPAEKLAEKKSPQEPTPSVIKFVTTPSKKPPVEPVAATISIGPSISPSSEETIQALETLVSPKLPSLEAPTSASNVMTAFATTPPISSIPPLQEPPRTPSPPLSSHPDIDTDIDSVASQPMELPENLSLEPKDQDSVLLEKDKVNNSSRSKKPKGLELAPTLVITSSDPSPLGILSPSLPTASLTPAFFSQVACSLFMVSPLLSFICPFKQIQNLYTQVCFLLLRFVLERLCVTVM
Method in brief: as §1

ETV2 = molecular target: T10, ETV2 (Homo sapiens, UniProt O00321 1-342); conditions: protein: recombinant; tags: N-terminal GST; dsDNA, one strand shown
T10 sequence: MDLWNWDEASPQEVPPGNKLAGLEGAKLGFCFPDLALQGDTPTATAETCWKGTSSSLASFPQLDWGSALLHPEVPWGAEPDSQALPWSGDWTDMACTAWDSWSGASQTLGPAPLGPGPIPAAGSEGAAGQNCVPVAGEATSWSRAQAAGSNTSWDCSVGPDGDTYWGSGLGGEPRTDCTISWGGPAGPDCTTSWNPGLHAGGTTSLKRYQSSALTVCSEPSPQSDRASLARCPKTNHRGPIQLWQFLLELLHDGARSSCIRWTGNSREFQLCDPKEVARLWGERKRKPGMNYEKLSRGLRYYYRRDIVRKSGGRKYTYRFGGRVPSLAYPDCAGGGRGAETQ
Method in brief: as §1

ELF3 = molecular target: T11, ELF3 (Homo sapiens, UniProt P78545 1-371); conditions: protein: recombinant; tags: N-terminal GST; dsDNA, one strand shown
T11 sequence: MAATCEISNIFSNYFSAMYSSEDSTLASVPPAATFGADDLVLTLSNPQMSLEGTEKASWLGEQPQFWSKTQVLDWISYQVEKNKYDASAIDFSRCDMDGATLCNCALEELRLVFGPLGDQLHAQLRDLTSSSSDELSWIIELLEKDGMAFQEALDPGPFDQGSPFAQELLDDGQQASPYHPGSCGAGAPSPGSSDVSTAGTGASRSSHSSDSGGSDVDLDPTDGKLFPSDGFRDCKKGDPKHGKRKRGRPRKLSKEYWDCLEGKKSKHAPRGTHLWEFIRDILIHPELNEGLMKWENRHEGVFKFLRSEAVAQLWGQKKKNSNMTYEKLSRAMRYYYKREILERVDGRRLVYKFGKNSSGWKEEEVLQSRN
Method in brief: as §1

ETV1 = ETV1 (Homo sapiens, UniProt P50549 1-477); conditions: protein: recombinant; tags: N-terminal GST; dsDNA, one strand shown
ETV1, sequence (P50549 whole entry): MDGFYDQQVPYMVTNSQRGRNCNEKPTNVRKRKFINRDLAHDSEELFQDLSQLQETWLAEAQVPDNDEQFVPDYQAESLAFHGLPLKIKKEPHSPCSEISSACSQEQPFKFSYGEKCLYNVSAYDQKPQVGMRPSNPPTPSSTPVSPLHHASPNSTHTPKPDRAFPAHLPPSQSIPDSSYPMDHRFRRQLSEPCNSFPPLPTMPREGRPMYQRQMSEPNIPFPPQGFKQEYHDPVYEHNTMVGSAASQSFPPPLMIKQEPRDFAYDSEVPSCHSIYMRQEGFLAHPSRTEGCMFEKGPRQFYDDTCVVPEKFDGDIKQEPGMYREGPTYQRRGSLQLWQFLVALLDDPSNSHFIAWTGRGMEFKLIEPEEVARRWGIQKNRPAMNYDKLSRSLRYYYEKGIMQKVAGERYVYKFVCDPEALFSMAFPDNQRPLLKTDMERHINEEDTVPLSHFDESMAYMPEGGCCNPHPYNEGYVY
Method in brief: as §1

Sequence: TGCCCC
- binding signal (FLI1): 1.13 fold enrichment (6-mer frequency, TF over GST control)
- binding signal (ELK1): 1.2 fold enrichment (6-mer frequency, TF over GST control)
- binding signal (GABPA): 1.27 fold enrichment (6-mer frequency, TF over GST control)
- binding signal (ERG): 1.28 fold enrichment (6-mer frequency, TF over GST control)
- binding signal (ELF1): 1.27 fold enrichment (6-mer frequency, TF over GST control)
- binding signal (EHF): 1.32 fold enrichment (6-mer frequency, TF over GST control)
- binding signal (SPI1): 1.31 fold enrichment (6-mer frequency, TF over GST control)
- binding signal (SPIB): 1.13 fold enrichment (6-mer frequency, TF over GST control)
- binding signal (ELK3): 1.18 fold enrichment (6-mer frequency, TF over GST control)
- binding signal (FEV): 1.36 fold enrichment (6-mer frequency, TF over GST control)
- binding signal (ETV5): 1.24 fold enrichment (6-mer frequency, TF over GST control)
- binding signal (HSF1): 1.01 fold enrichment (6-mer frequency, TF over GST control)
- binding signal (SPIC): 1.41 fold enrichment (6-mer frequency, TF over GST control)
- binding signal (ELF4): 1.26 fold enrichment (6-mer frequency, TF over GST control)
- binding signal (ELK4): 1.51 fold enrichment (6-mer frequency, TF over GST control)
- binding signal (ETV2): 1.21 fold enrichment (6-mer frequency, TF over GST control)
- binding signal (ELF3): 1.11 fold enrichment (6-mer frequency, TF over GST control)
- binding signal (ETV1): 1.19 fold enrichment (6-mer frequency, TF over GST control)
